Measurements as given in PubChem BioAssay AID1376 (SRMLSC, 2008).
Hit rate of the full screen: of about 220,000 compounds, about 530 (0.24%) were called active. No stated cut-off is given here; in the data, active means inhibition above about 13%; inconclusive means no clear call, values can overlap the other calls; inactive means below that. Only a selection was taken, and actives are over-represented in it overall. Measured potencies and affinities stand elsewhere.

Each compound was assayed against Bifunctional protein GlmU (Mycobacterium tuberculosis (strain ATCC 25618 / H37Rv)) (UniProt P9WMN3) (assay: inhibition of mycobacterial GlmU enzyme – biochemical, glucosamine-1-phosphate acetyltransferase (AID 1376;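 further: 0% = complete reaction with vehicle and 100% = reaction without substrate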)). Settings: M. tuberculosis GlmU acetyltransferase enzyme assay; active compounds read high;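 tested at 30 µM in the primary screen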.
Sequence of Bifunctional protein GlmU (Mycobacterium tuberculosis (strain ATCC 25618 / H37Rv)) (P9WMN3 whole entry, looked up): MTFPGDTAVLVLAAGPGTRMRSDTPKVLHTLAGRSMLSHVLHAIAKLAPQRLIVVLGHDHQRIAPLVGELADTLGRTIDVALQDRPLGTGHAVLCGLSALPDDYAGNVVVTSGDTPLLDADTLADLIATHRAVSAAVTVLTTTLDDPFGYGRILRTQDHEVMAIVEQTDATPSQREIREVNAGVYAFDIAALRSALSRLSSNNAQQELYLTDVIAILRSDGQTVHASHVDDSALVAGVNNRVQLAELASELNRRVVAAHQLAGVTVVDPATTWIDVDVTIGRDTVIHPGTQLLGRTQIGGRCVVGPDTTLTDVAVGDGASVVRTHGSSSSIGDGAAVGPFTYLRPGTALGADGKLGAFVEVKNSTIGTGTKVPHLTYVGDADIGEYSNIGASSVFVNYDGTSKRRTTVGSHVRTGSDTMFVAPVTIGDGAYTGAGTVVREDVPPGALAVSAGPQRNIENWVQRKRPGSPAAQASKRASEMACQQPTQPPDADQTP

**Q.** For Cc1[nH]n(C2=NCCS2)c(=O)c1N=Nc1cccc(C(F)(F)F)c1, which inhibition is on record?
**A.** -0.55% (inactive)

**Q.** Which inhibition does the source give for N#Cc1c(-c2ccccc2)nc(SCC(=O)Nc2ccccc2)[nH]c1=O here?
**A.** 3.28% (inactive)

**Q.** Which inhibition does the source give for O=C(CN(Cc1ccccc1)S(=O)(=O)c1ccccc1)N/N=C/c1ccccc1C(=O)O here?
**A.** 1.89% (inactive)

**Q.** CCOC(=O)C1Nc2c(F)cc(C)cc2C2C=CCC12 (configuration not stated) was tested. Which inhibition did it give?
**A.** 3.49% (inactive)

**Q.** CC1CN(/C(=N\S(=O)(=O)c2ccccc2)c2ccccc2)CC(C)O1 (configuration not stated) was tested. Which inhibition did it give?
**A.** -2.86% (inactive)

**Q.** CC1(c2ccccc2)CC(C)(C)N2C(=O)Cc3cccc1c32 (configuration not stated) was tested. Which inhibition did it give?
**A.** 2.59% (inactive)

**Q.** For Cc1sc2nc(C3CCCCC3)nc(SCC(=O)N3CC(=O)Nc4ccccc43)c2c1C, which inhibition is on record?
**A.** -0.32% (inactive)

**Q.** COc1ccc(Cl)cc1N(C(C)C(=O)NC1CCCC1)S(C)(=O)=O (configuration not stated) was tested. Which inhibition did it give?
**A.** -1.06% (inactive)

**Q.** CCO/C(C)=C1/SC(=S)NC1=O was tested. Which inhibition did it give?
**A.** -6.59% (inactive)

**Q.** Which inhibition does the source give for COC(=O)c1ccccc1CCC(C)=O here?
**A.** -1.25% (inactive)

**Q.** O=c1/c(=C/c2ccccc2)sc2nnc(-c3cccs3)n12 was tested. Which inhibition did it give?
**A.** 0.67% (inactive)

**Q.** Which inhibition does the source give for Cc1nnc(Sc2cc(NCCO)c([N+](=O)[O-])c3nonc23)s1 here?
**A.** 1.7% (inactive)

**Q.** How did the inhibition turn out when CCC(Oc1ccccc1)C(=O)NCc1ccc(S(N)(=O)=O)cc1 (configuration not stated) was run?
**A.** 1.79% (inactive)

**Q.** CCCCCCCCCCCC1=C(O)C(=O)C=C(O)C1=O was tested. Which inhibition did it give?
**A.** 1.77% (inactive)

**Q.** With CC(NC(=O)CSC(=S)N(C)C)C12CC3CC(CC(C3)C1)C2 (configuration not stated) as the compound, how does the inhibition read?
**A.** 2.22% (inactive)

**Q.** How did the inhibition turn out when Cc1c(NC(=O)c2ccc(S(=O)(=O)N(C)c3ccccc3)cc2)c(=O)n(-c2ccccc2)n1C was run?
**A.** -6.06% (inactive)

**Q.** For COC(=O)c1ccccc1NC(=O)N1CCN(c2ccccc2)CC1, which inhibition is on record?
**A.** -3.35% (inactive)

**Q.** With O=C(O)C1CCCCC1C(=O)Nc1ccc(F)cc1F (configuration not stated) as the compound, how does the inhibition read?
**A.** 5.94% (inactive)

**Q.** How did the inhibition turn out when CCn1cc(CNCc2cn[nH]c2-c2cc3ccccc3o2)cn1 was run?
**A.** 1.28% (inactive)

**Q.** How did the inhibition turn out when Cc1ccc(-c2nnn(CC(=O)N(Cc3ccco3)C(C(=O)NC(C)(C)C)c3ccncc3)n2)o1 (configuration not stated) was run?
**A.** 6.52% (inactive)

**Q.** How did the inhibition turn out when C=CCN1C(=NC(=O)CCC(=O)O)SC2CS(=O)(=O)CC21 (configuration not stated) was run?
**A.** 0.93% (inactive)

**Q.** How did the inhibition turn out when O=C(Nc1nnc(-c2ccccc2)o1)NC1CCCCC1 was run?
**A.** 0.77% (inactive)

**Q.** How did the inhibition turn out when COc1ccc(C(=O)Nc2ccc(N3CCCC3)cc2)cc1 was run?
**A.** 13.4% (active)

**Q.** With O=c1c2ccccc2nc(N2CCCC2)n1-c1ccccc1 as the compound, how does the inhibition read?
**A.** 13.9% (active)

**Q.** Which inhibition does the source give for CCCCC1(C)OC(=O)C(=Cc2ccc(-c3ccc(Cl)c(C(=O)O)c3)o2)C(=O)O1 (configuration not stated) here?
**A.** 0.45% (inactive)

**Q.** With CC(=O)Nc1ccccc1C(=O)C(=O)Nc1ccc(C)c(C)c1 as the compound, how does the inhibition read?
**A.** -3.19% (inactive)

**Q.** For COc1cc(N(C(=O)Cc2cccs2)C(C(=O)NC2CCCCC2)c2cccc(OC)c2OC)ccc1-n1cnnn1 (configuration not stated), which inhibition is on record?
**A.** -6.93% (inactive)

**Q.** With O=C1Nc2ccccc2/C1=N\N=C\c1ccc(O)c(O)c1 as the compound, how does the inhibition read?
**A.** 15% (active)

**Q.** How did the inhibition turn out when C#CCCOC(=O)N1C2=NC(C(=O)OC)=C(C(=O)OC)[C@@H]3N(CC=C)c4ccccc4[C@]23C[C@H]1C(=O)OC was run?
**A.** -1.18% (inactive)

**Q.** For Clc1ccc(-c2nnc(CSc3nnc(-c4cccs4)n3Cc3ccccc3)o2)cc1, which inhibition is on record?
**A.** -1.83% (inactive)

**Q.** For O=C(O)CCSCC(=O)c1ccc2c(c1)OCCO2, which inhibition is on record?
**A.** -0.32% (inactive)

**Q.** Which inhibition does the source give for COc1ccc2cc3cc(C(=O)NCCN4CCc5ccccc5C4)sc3nc2c1 here?
**A.** 4.04% (inactive)

**Q.** Which inhibition does the source give for Cc1ccc(C(=O)O)cc1-c1ccc(/C=C2\SC(=O)N(CC(=O)Nc3ccccc3)C2=O)o1 here?
**A.** 6.53% (inactive)

**Q.** With CCC1=C(OC(=O)N(CC)CC)N2C(=O)OC(=NCC3CC3)[C@]2(C)[C@H]2C1=CC[C@H]1C(=O)N(CC)C(=O)[C@H]12 as the compound, how does the inhibition read?
**A.** 1.38% (inactive)

**Q.** With CCNC1=C(Cl)C(=O)c2ccccc2C1=O as the compound, how does the inhibition read?
**A.** -3.8% (inactive)

**Q.** With CCC(=O)N1CCC2(CC1)Oc1ccc(Cl)cc1C(=O)C21CC(c2ccccc2)=NO1 (configuration not stated) as the compound, how does the inhibition read?
**A.** 3.83% (inactive)

**Q.** COc1ccc(NC(=O)/C(Cl)=C(/Cl)S(=O)Cc2ccc(C)cc2)cn1 (configuration not stated) was tested. Which inhibition did it give?
**A.** 7.38% (inactive)

**Q.** CCC(=O)Nc1c(C)cc(C)cc1Cl was tested. Which inhibition did it give?
**A.** 2.67% (inactive)

**Q.** With Cc1cc(C)c(S(=O)(=O)Nn2cnnc2)c(C)c1 as the compound, how does the inhibition read?
**A.** -3.71% (inactive)

**Q.** With Cc1cc(C)c2c(=O)n(CC(=O)Nc3cccc(F)c3)sc2n1 as the compound, how does the inhibition read?
**A.** 9.3% (inactive)

**Q.** How did the inhibition turn out when O=C(CSc1nnc(Cc2cccs2)n1-c1ccc(Cl)cc1)NCc1ccc2c(c1)OCO2 was run?
**A.** 12.9% (active)

**Q.** CN(CC(=O)Nc1ccc2c(c1)OCO2)S(=O)(=O)c1ccc2c(c1)CCC(=O)N2 was tested. Which inhibition did it give?
**A.** 2.93% (inactive)

**Q.** Cc1cc(C)n(CCc2nc(-c3ccc(C(C)(C)C)cc3)cs2)n1 was tested. Which inhibition did it give?
**A.** -7.47% (inactive)

**Q.** CCc1cc2c(SCC(=O)O)ncnc2s1 was tested. Which inhibition did it give?
**A.** -4.14% (inactive)

**Q.** How did the inhibition turn out when CCOC(=O)c1cnc2c(-c3ccc(Cl)cc3)c(C)nn2c1N was run?
**A.** -0.25% (inactive)

**Q.** With Cc1ccc(N(CC(=O)NCCSCc2ccco2)S(=O)(=O)c2ccc(C)cc2)cc1 as the compound, how does the inhibition read?
**A.** -1.27% (inactive)

**Q.** Which inhibition does the source give for CC1=C(C(=O)OCc2ccccc2)C(c2ccsc2)NC(=O)N1C (configuration not stated) here?
**A.** 0.99% (inactive)

**Q.** COc1ccc(C2C(C(C)=O)=C(O)C(=O)N2c2nccs2)c(OC)c1 (configuration not stated) was tested. Which inhibition did it give?
**A.** 0.3% (inactive)

**Q.** O=C1NC(=S)S/C1=C\c1ccc(SCc2ccccc2)o1 was tested. Which inhibition did it give?
**A.** 68.3% (active)

**Q.** Which inhibition does the source give for COC(=O)N/N=C/c1c(C)nn(-c2cccc(Cl)c2)c1Cl here?
**A.** -2.28% (inactive)

**Q.** Which inhibition does the source give for CN(Cc1cnn(C)c1)S(=O)(=O)c1cccc([N+](=O)[O-])c1 here?
**A.** 2.06% (inactive)

**Q.** Which inhibition does the source give for COc1ccc(O)c(/C=N/NC(=S)Nc2cccc(S(=O)(=O)N(C)C)c2)c1 here?
**A.** -8.22% (inactive)

**Q.** For COc1ccc(C(=O)NC(=S)NC(C)C)cc1Br, which inhibition is on record?
**A.** 4.89% (inactive)

**Q.** CCC(C)(C)NC(=O)C(c1ccccc1)N(Cc1cccnc1)C(=O)c1csnn1 (configuration not stated) was tested. Which inhibition did it give?
**A.** 0.49% (inactive)

**Q.** CCN(CC)CCOC(c1ccccc1)c1ccc(C)cc1 (configuration not stated) was tested. Which inhibition did it give?
**A.** 13.5% (active)

**Q.** With Nc1c(C(=O)N2CCOCC2)sc(=S)n1-c1ccccc1 as the compound, how does the inhibition read?
**A.** 13.9% (active)

**Q.** Cc1c(Cl)c([N+](=O)[O-])nn1CCCC(=O)Nc1cccc(Cl)c1Cl was tested. Which inhibition did it give?
**A.** -3.35% (inactive)

**Q.** Which inhibition does the source give for Cc1ccc(NC(=O)Cn2sc3nc(C)cc(C)c3c2=O)c(Cl)c1 here?
**A.** 2.26% (inactive)

**Q.** O=[N+]([O-])c1c(Nc2ccccn2)cc(Cl)c2nonc12 was tested. Which inhibition did it give?
**A.** -2.44% (inactive)

**Q.** S=C(NCCc1ccccn1)Nc1cccc(Cl)c1 was tested. Which inhibition did it give?
**A.** 2.84% (inactive)

**Q.** How did the inhibition turn out when CC(=O)Nc1ccc(S(=O)(=O)Nc2ccc(=O)n(Cc3ccc(Cl)c(Cl)c3)c2)cc1 was run?
**A.** -3.3% (inactive)

**Q.** CC(C)(C)C(=O)n1nc(-c2ccccc2)oc1=O was tested. Which inhibition did it give?
**A.** -3.45% (inactive)

**Q.** For O=C(Nc1cccnc1)c1cc2c(ccc3ccccc32)o1, which inhibition is on record?
**A.** 7.23% (inactive)

**Q.** With Oc1ccccc1/C=N/NC1=NCCCCC1 as the compound, how does the inhibition read?
**A.** -2.12% (inactive)

**Q.** How did the inhibition turn out when O=C(O)C1Nc2c(C(=O)N3CCOCC3)cccc2C2C=CCC12 (configuration not stated) was run?
**A.** 1.95% (inactive)

**Q.** Which inhibition does the source give for CCCCn1c(CNC(=O)C23CC4CC(CC(C4)C2)C3)nnc1SC(C)CC (configuration not stated) here?
**A.** -3.15% (inactive)

**Q.** How did the inhibition turn out when O=C(O)Cn1cc(/C=N/NC(=O)c2cc3cc(Br)ccc3o2)c2ccccc21 was run?
**A.** -0.33% (inactive)
